# PubChem BioAssay AID1985 (Southern Research Specialized Biocontainment Screening …, 2009)
# Among all 2,300 compounds or so, about 1,000 (43%) were called active. How the calls were made is not given here. So high a share suggests a set chosen from earlier hits. The list shows a part of the results. Results with a measured potency or affinity are listed apart.
# Assay: modified counter assay using GFP fluorescence, PhoP regulon inhibitor project, dose response (AID 1985)
# Details: S. Typhi, 4 h; series mostly up to 150 µM
row,SMILES,outcome
1,COc1cccc(C(c2c(C)[nH]n(-c3ccccc3)c2=O)c2c(C)[nH]n(-c3ccccc3)c2=O)c1O,inactive
2,COC(=O)C(O)(c1c(C)[nH]n(-c2ccccc2)c1=O)C(F)(F)F (stereo unspecified),inactive
3,Cc1c(-n2c(SCC(=O)C(C)(C)C)nc3ccccc3c2=O)c(=O)n(-c2ccccc2)n1C,inactive
4,Cc1nc(SCC(=O)N2c3ccccc3Sc3ccccc32)n[nH]1,inactive
5,CC(=O)NCCn1c(SCc2ccccc2C)nc2ccccc2c1=O,inactive
6,CC1(C)Cc2c(sc(NC(=O)COc3ccc(Cl)cc3)c2C(N)=O)C(C)(C)N1,inactive
7,CCC1Oc2ccc(C)cc2N(CC(=O)NCC2COc3ccccc3O2)C1=O (stereo unspecified),inactive
8,COc1ccccc1NC(=O)CN1CCC(c2nc3ccc(C)cc3[nH]2)CC1,inactive
9,COc1ccc(C)cc1NC(=O)C1CCN(S(=O)(=O)c2c(C)noc2C)CC1,inactive
10,COc1ccccc1-n1nc(C(=O)NCc2ccco2)c2ccccc2c1=O,inactive
11,CC1CCN(CCCNC(=O)c2ccc3c(=O)n(Cc4ccc(Cl)cc4)c(=S)[nH]c3c2)CC1,inactive
12,O=C(O)CC12CC3CC(C1)CC(n1ncc(NCC4CCCO4)c(Cl)c1=O)(C3)C2 (stereo unspecified),inactive
13,CCOC(=O)c1nc(C)n(-c2cc(Cl)ccc2Cl)n1,inactive
14,Cc1ccc(CN2C3=NCCN3c3ccccc32)cc1,inactive
15,O=C(CN1C2=NCCN2c2ccccc21)c1ccco1,inactive
16,COc1cccc2[nH]c3c(N4CCN(Cc5ccc6c(c5)OCO6)CC4)ncnc3c12,inactive
17,O=c1cc(-c2ccccc2)nc(N2CCN(Cc3ccccc3)CC2)[nH]1,inactive
18,c1cc2c(cc1Oc1nc(N3CCOCC3)nc(N3CCOCC3)n1)OCO2,inactive
19,Cc1ccc2nc3c(c(N)c2c1)CCN3C,inactive
20,CC(C)N=C(N)N=C(N)Nc1ccc(Cl)cc1,inactive
21,Cc1cc(NCCCn2ccnc2)n2ncc(-c3ccccc3)c2n1,inactive
22,C[C@@H](C(=O)NC1CCCC1)N1C(=O)N2CCc3c([nH]c4ccccc34)[C@@]2(C)C1=O,inactive
23,O=S1(=O)CC=C(CSC(=S)NC2CCS(=O)(=O)C2)C1 (stereo unspecified),inactive

row,SMILES,outcome
1,CCc1cc(CNC(=O)C2CCC(=O)N(Cc3cccc(F)c3)C2)on1 (stereo unspecified),inactive
2,CC(C)NC(=O)CN1CCN(Cc2nc(C(c3ccccc3)c3ccccc3)no2)CC1,inactive
3,Cc1cnc(NC(=O)CN2C(=O)C3CC=CCC3C2=O)s1 (stereo unspecified),inactive
4,Cc1cc(NS(=O)(=O)c2ccc(Nc3nc(-c4sc(NC(=O)c5ccccc5)nc4C)cs3)cc2)no1,inactive
5,Cc1cc(NS(=O)(=O)c2ccc(NC(=O)C(C)Oc3ccc4c(C)cc(=O)oc4c3)cc2)no1 (stereo unspecified),inactive
6,CCc1nnc(NS(=O)(=O)c2ccc(NC(=S)NC(=O)/C=C/c3ccc(C(C)C)cc3)cc2)s1,inactive
7,COc1nccnc1NS(=O)(=O)c1ccc(NC(=S)NC(=O)c2cccnc2)cc1,inactive
8,CC(C)n1cnnc1SCC(=O)Nc1ccc(Br)cc1F,inactive
9,COC(=O)c1ccc(C)c(NC(=O)CN2C(=O)c3ccccc3S2(=O)=O)c1,inactive
10,CS(=O)(=O)c1cnc2c(-c3ccc(F)cc3)cnn2c1N,inactive
11,O=C(CCl)NC1CCCc2ccccc21 (stereo unspecified),inactive
12,COc1ccc(NC(=O)N2CCc3ccccc32)cc1,inactive
13,CCOc1ccccc1NC(=O)Nc1ccncc1,inactive
14,S=C(NCc1ccc(Cl)cc1)Nc1ccncc1,inactive
15,Cc1ccc(NC(=O)C(=O)NCc2ccncc2)cc1,inactive
16,CCCCOc1ccc(-c2nnn(CC(=O)Nc3ncc(CC(=O)OCC)s3)n2)cc1,inactive
17,CCOc1ccc(N2C(=O)CN(O)C=C3N=c4ccccc4=C32)cc1,inactive
18,Cc1cccc(OCCSc2nnc(-c3ccoc3C)n2C)c1,inactive
19,O=C(NCCCN1CCOCC1)c1sc2cc(Cl)ccc2c1Cl,inactive
20,Cc1cccc(OCc2nnc(SCC(=O)N3CCCC3)n2C)c1,inactive
21,C[N+]1(CC2COC3(CCCCC3)O2)CCCCC1 (stereo unspecified),inactive
22,CCN(CC)S(=O)(=O)c1ccc2c(c1)c(C(=O)O)cn2C,inactive
23,Cc1nnc(SCC(=O)N(C(C)C)C(C)C)[nH]c1=O,inactive

row,SMILES,outcome
1,O=C1CCCN1c1ccc(CNS(=O)(=O)c2ccc(F)cc2)cc1,inactive
2,CCCCOc1ccc(C2=NNC(=O)CC2)cc1,inactive
3,O=C(O)c1cnn2c1NC(c1cccs1)CC2C(F)(F)F (stereo unspecified),inactive
4,Cc1cc2ncn(/N=C/c3ccc([N+](=O)[O-])o3)c2cc1C,inactive
5,O=C(Nc1ccccc1)c1cccnc1N1CCOCC1,inactive
6,Cc1cccc(N2CCN(C(=O)C3CCN(c4nnc(-n5cccc5)s4)CC3)CC2C)c1 (stereo unspecified),inactive
7,COCCNC(=S)N=Nc1c(O)[nH]c2ccc([N+](=O)[O-])cc12,inactive
8,c1ccc2c(c1)nc(N1CCOCC1)c1c3ccccc3[nH]c21,inactive
9,CC(=O)N1CSCC1C(=O)N1CCN(c2ccc(N3CCOCC3)nn2)CC1 (stereo unspecified),inactive
10,Cc1nc2ccc(NC(=O)C(F)(F)F)cc2o1,inactive
11,CCn1nnnc1NCc1cccc(Cl)c1,inactive
12,O=C(NCCCn1ccnc1)c1cc2c(ccc3ccccc32)o1,inactive
13,O=C(/C=C/c1ccc(Cl)cc1)NCCCn1ccnc1,inactive
14,Cc1noc(C)c1S(=O)(=O)N1CCC(Cc2ccccc2)CC1,inactive
15,CC(C)(C)c1ccc(NC(=O)COc2ccc(-n3ccnc3)cc2)cc1,inactive
16,Cc1nn(-c2ccccc2)c(C)c1/C=N/n1c(-c2ccc(C(C)(C)C)cc2)n[nH]c1=S,inactive
17,CC1CCCC(NC(=O)COC(=O)CCSc2ccccc2)C1C (stereo unspecified),inactive
18,O=C(Nc1ccccc1)C1=C(O)CC(c2ccc(Cl)cc2)N2CCN=C12 (stereo unspecified),inactive
19,CN(C)CCCN1c2ccccc2CCc2ccc(Cl)cc21,inactive
20,CNCCC=C1c2ccccc2CCc2ccccc21,inactive
21,c1cc(N2CCCC2)ccc1C(c1nnnn1C1CCCCC1)N1CCOCC1 (stereo unspecified),inactive
22,O=C(N/N=C/c1ccco1)c1cccc(NC(=O)c2cccc(Cl)c2)c1,inactive
23,O=C(Nc1ccc2c(c1)OCCO2)C(=S)NCc1ccccc1,inactive

row,SMILES,outcome
1,Cc1ccccc1Cn1c(=O)n(CCCC(=O)NCc2ccco2)c(=O)c2ccccc21,inactive
2,Cc1cc(C)nc(SCC(=O)NCc2ccco2)n1,inactive
3,CC(C)CN1CCN(Cc2cnc(N3CCOCC3)s2)CC1CCO (stereo unspecified),inactive
4,O=C(Nc1ccc(N2CCOCC2)c(Cl)c1)c1ccc(-n2cnnc2)cc1,inactive
5,CCOc1ccc(N2CC(C(=O)OCC(=O)NCc3ccccc3)CC2=O)cc1 (stereo unspecified),inactive
6,COc1ccc2nc(NC(=O)Nc3ccccc3)sc2c1,inactive
7,COc1ccc2nc(Nc3ccccc3)sc2c1,inactive
8,CC(C)Oc1ccc(N2CC(C(=O)Nc3ccccc3F)CC2=O)cc1 (stereo unspecified),inactive
9,Cc1ccc(C)c(NC(=O)CCC(=O)N/N=C/c2cc([N+](=O)[O-])ccc2O)c1,inactive
10,O=[N+]([O-])c1ccc2oc(C3CCCCC3)nc2c1,inactive
11,CC(=O)Cc1nsc(NC(=O)c2csc3c2CCCC3)n1,inactive
12,Oc1ccccc1-c1cc(C(F)(F)C(F)F)[nH]n1,inactive
13,O=C(O)c1ccc(N2C(=O)CC(N3C(=O)/C(=C/c4ccc(Cl)cc4)SC3=S)C2=O)cc1 (stereo unspecified),inactive
14,CN1C(=O)/C(=C/c2cccc(Cl)c2)Sc2ccc(C(=O)N3CCCC3)cc21,inactive
15,CC1CCN(c2c(NCc3ccc(C(=O)N4CCN(C5CCCCC5)CC4)cc3)c(=O)c2=O)CC1,inactive
16,Cc1cccc(NC(=O)c2sc3nc(-c4ccccc4)cn3c2C)n1,inactive
17,Cc1cc[n+](CC(=O)c2ccc(NC(=O)c3ccccc3)cc2)cc1,inactive
18,COc1cccc(N2CCN(C(=S)NCc3ccco3)CC2)c1,inactive
19,COc1ccc(OC)c(-c2cc(C(=O)Nc3ccc(F)cc3F)no2)c1,inactive
20,N#Cc1nc(COc2ccc(Br)cc2)oc1NCCCn1ccnc1,inactive
21,COc1ccc2nc(N(CCN(C)C)C(=O)/C=C/c3cccs3)sc2c1,inactive
22,Cc1cccc(CSCCNC(=O)COc2ccc(Cl)cc2)c1,inactive
23,Cc1cc(C)c2sc(N(CCCN(C)C)C(=O)COc3ccc(Cl)cc3)nc2c1,inactive

row,SMILES,outcome
1,CN(C)CCN(C(=O)C1=COCCO1)c1nc2ccc(Cl)cc2s1,inactive
2,COc1ccccc1C1CN(c2ccc(F)cc2F)N=C1c1cccs1 (stereo unspecified),inactive
3,Cc1ccc(S(=O)(=O)N2CCOCC2)cc1NC(=O)CSc1nc(N)cc(=O)[nH]1,inactive
4,C=CCN1C(=O)C(O)(CC(=O)c2c(C)n[nH]c2C)c2cc(Br)ccc21 (stereo unspecified),inactive
5,Cc1nc(N=Nc2ccc(O)cc2)n[nH]1,inactive
6,Cc1cc(C)nc(/N=C(\N)Nc2ccc(SC(F)F)cc2)n1,inactive
7,O=C(Cn1cc(/C=C\[N+](=O)[O-])c2ccccc21)Nc1ccccc1,inactive
8,CC(C)(C)n1nc2c(c1NC(=O)Cc1cccs1)CSC2,inactive
9,CC1(NC(=O)NCCCCCCNC(=O)NC2(C)CCS(=O)(=O)C2)CCS(=O)(=O)C1 (stereo unspecified),inactive
10,Nc1ncnc2nc(SCC(=O)Nc3cccc(C(F)(F)F)c3)[nH]c12,inactive
11,O=C(Nc1ccc2[nH]c(=S)sc2c1)Nc1ccccc1F,inactive
12,c1cnc2nc(-c3ccc4c(c3)OCO4)cn2c1,inactive
13,Clc1ccc(Cn2cccc2C2=NCCO2)cc1,inactive
14,CN1CCN(c2nc(Nc3ccc(F)cc3)nc(Nc3ccc(F)cc3)n2)CC1,inactive
15,COc1ccc(S(=O)(=O)N[C@H](C(=O)N2CC[C@@]3(O)CCCC[C@H]3C2)c2ccccc2)cc1,inactive
16,CCN(CC)CCOC(=O)c1cc(Cl)c(N)cc1OC,inactive
17,O=C(/C=C/c1ccc(O)cc1)c1ccccc1,inactive
18,CCc1c(C)n([O-])c2c([n+]1=O)CCCCC2,inactive
19,COc1ccc(N(CC(=O)N2c3ccccc3CC2C)S(=O)(=O)c2c(C)noc2C)cc1 (stereo unspecified),inactive
